The results in this text go back to PubChem BioAssay (NCATS).

Experiment [1] can be described thus: Quantitative High-Throughput drug screen in 47 multiple myeloma cell lines against the NCATS MIPE library collection: Delta47_JCRB cell viability assay (AID 1918925; further: nearly all actives have a fitted effect of over 45% in size). The method in brief: (§1)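 CellTiter-Glo luminescence (ATP) after 48 h compound exposure, 37C/5% CO2; 500 cells/well; MIPE 4.0 approved/investigational drugs pinned in; DMSO = 100%, media only = 0% viability.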

Experiment [2] is described as follows: Quantitative High-Throughput drug screen in 47 multiple myeloma cell lines against the NCATS MIPE library collection: AMO1_DSMZ cell viability assay (AID 1918927; further: nearly all actives have a fitted effect of over 30% in size). Put shortly:
as §1

Experiment [3] can be described thus: Quantitative High-Throughput drug screen in 47 multiple myeloma cell lines against the NCATS MIPE library collection: ARP1_JJKsccF8 cell viability assay (AID 1918928; further: nearly all actives have a fitted effect of over 40% in size). The method in brief:
(§2)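 Luminescence from CellTiter-Glo, taken after 5 min at room temperature, reports cellular ATP as viability. Cells (500 per well) had been treated 48 h at 37 °C with MIPE 4.0 compounds, scaled between DMSO and medium-only controls.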

Experiment [4] can be described thus: Quantitative High-Throughput drug screen in 47 multiple myeloma cell lines against the NCATS MIPE library collection: KMM1_JCRB cell viability assay (AID 1918960). Further: nearly all actives have a fitted effect of over 30% in size. The method in brief: as §2
Experiment [5] in a line: Quantitative High-Throughput drug screen in 47 multiple myeloma cell lines against the NCATS MIPE library collection: JIM3_ECACC cell viability assay (AID 1918963; further: nearly all actives have a fitted effect of over 35% in size). The method in brief:
as §1

Experiment [6] in a line: Quantitative High-Throughput drug screen in 47 multiple myeloma cell lines against the NCATS MIPE library collection: INA6_PLB cell viability assay (AID 1918965; further: nearly all actives have a fitted effect of over 55% in size). The method in brief: (§3)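 Myeloma cells (500 per well) were exposed to MIPE 4.0 compounds by pin transfer and incubated 48 hours at 37C, 5% CO2. Viability was read as ATP by CellTiter-Glo luminescence, normalised to DMSO (100%) and media-only (0%) wells.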

Experiment [7] is described as follows: Quantitative High-Throughput drug screen in 47 multiple myeloma cell lines against the NCATS MIPE library collection: JJN3_DSMZ cell viability assay (AID 1918966; further: nearly all actives have a fitted effect of over 50% in size). The method in brief: as §1
Experiment [8] in a line: Quantitative High-Throughput drug screen in 47 multiple myeloma cell lines against the NCATS MIPE library collection: Karpas25_ECACC cell viability assay (AID 1918968; further: nearly all actives have a fitted effect of over 35% in size). Put shortly:
as §1

Experiment [9] can be described thus: Quantitative High-Throughput drug screen in 47 multiple myeloma cell lines against the NCATS MIPE library collection: KMS12BM_JCRB cell viability assay (AID 1918971). Further: nearly all actives have a fitted effect of over 35% in size. The method in brief:
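Relative luminescence from CellTiter-Glo served as the viability signal, referenced to DMSO-treated (100%) and cell-free medium (0%) controls. Treatment lasted 48 hours at 37C with 500 cells per well.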

The nature of experiment [10]: Quantitative High-Throughput drug screen in 47 multiple myeloma cell lines against the NCATS MIPE library collection: ARD_JJKsccE7 cell viability assay (AID 1918929). The method in brief:
as §1

Experiment [11] can be described thus: Quantitative High-Throughput drug screen in 47 multiple myeloma cell lines against the NCATS MIPE library collection: Karpas620_DSMZ cell viability assay (AID 1918959). Further: nearly all actives have a fitted effect of over 30% in size. The method in brief: as §1
A short description of experiment [12]: Quantitative High-Throughput drug screen in 47 multiple myeloma cell lines against the NCATS MIPE library collection: Karpas417_ECACC cell viability assay (AID 1918961). Conditions: Karpas417 myeloma viability, CellTiter-Glo ATP luminescence, 48 h; viability (% of DMSO): at 45.8 µM (top of the series). The method in brief:
as §3
For orientation: In ATP-based viability assays light output follows the ATP content of the culture.

Experiment [13] in a line: Quantitative High-Throughput drug screen in 47 multiple myeloma cell lines against the NCATS MIPE library collection: KMS12PE_JCRB cell viability assay (AID 1918972). Further: nearly all actives have a fitted effect of over 30% in size. Put shortly:
as §3

Experiment [14] in a line: Quantitative High-Throughput drug screen in 47 multiple myeloma cell lines against the NCATS MIPE library collection: KMS20_JCRB cell viability assay (AID 1918973). Further: nearly all actives have a fitted effect of over 45% in size. Put shortly:
as §1

Experiment [15] can be described thus: Quantitative High-Throughput drug screen in 47 multiple myeloma cell lines against the NCATS MIPE library collection: H1112_PLB cell viability assay (AID 1918967; further: nearly all actives have a fitted effect of over 30% in size). The method in brief: as §1
Experiment [16] in a line: Quantitative High-Throughput drug screen in 47 multiple myeloma cell lines against the NCATS MIPE library collection: KHM11_PLB cell viability assay (AID 1918962). Further: nearly all actives have a fitted effect of over 35% in size. Put shortly: as §1
The nature of experiment [17]: Quantitative High-Throughput drug screen in 47 multiple myeloma cell lines against the NCATS MIPE library collection: JIM1_ECACC cell viability assay (AID 1918964). The method in brief:
as §1

Experiment [18] can be described thus: Quantitative High-Throughput drug screen in 47 multiple myeloma cell lines against the NCATS MIPE library collection: KMS27_JCRB cell viability assay (AID 1918970). Further: nearly all actives have a fitted effect of over 30% in size. The method in brief:
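Each line is seeded at 500 cells per well and treated with library compounds for 48 hours under 37 °C, 5% CO2. CellTiter-Glo is then added for 5 min at room temperature before median relative luminescence is recorded.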

A short description of experiment [19]: Quantitative High-Throughput drug screen in 47 multiple myeloma cell lines against the NCATS MIPE library collection: KMS21BM_JCRB cell viability assay (AID 1918974). Conditions: ATP luminescence, 48 h; viability: at 45.8 µM (top of the series) unless noted. Put shortly: as §1

Inconclusive results are not listed. Active and inactive are the calls of the source. The call rests on the fitted dose curve; in most records, active means well fitted curve in the direction sought with a large enough effect; inconclusive means small, poorly fitted or top-dose-only effect, or another doubt; inactive means no such curve, though single readings can be large; an effect the other way counts as inactive or inconclusive.
Potency means the concentration at half of the fitted maximal effect.

Regarding `Cc1ccc(S(=O)(=O)Nc2cc(Cl)ccc2C(=O)Nc2nc(-c3ccccc3)cs2)cc1`, the Potency in [1] was 4690 nM (active); in [2], 9350 nM (active); in experiment [3], 20900 nM (active); in [4], 4180 nM (active); in experiment [5], 5260 nM (active); in [6], 8330 nM (active). Also, the Potency in experiment [7] is 18700 nM (active); in experiment [8], 5260 nM (active); in experiment [9], 16600 nM (active).

On to `COc1cc(C(=O)N2CCC(N3CCN(C)CC3)CC2)ccc1Nc1ncc2c(n1)N(C)c1ccccc1C(=O)N2C`, for which the Potency is 2640 nM (active) in [1]; 2350 nM (active) in [2]; 2350 nM (active) in experiment [3]; 1660 nM (active) in experiment [10]; 3320 nM (active) in experiment [11]; 1660 nM (active) in experiment [4]. Further, the Potency in experiment [12] was 2090 nM (active); in [5], 14800 nM (active); in experiment [6], 935 nM (active); in experiment [7], 3720 nM (active); in experiment [8] it was 11800 nM (active); in experiment [9], 1870 nM (active). The Potency was 1660 nM (active) in [13] and 13200 nM (active) in experiment [14].

Consider `COc1c(N2C[C@@H]3CCCN[C@H]3C2)c(F)cc2c(=O)c(C(=O)O)cn(C3CC3)c12`, for which the Potency result in experiment [1], in experiment [11], in experiment [15], in experiment [13] and in experiment [14] was “inactive” each time. Also, the Potency was 37200 nM (active) in experiment [3] and 14800 nM (active) in experiment [9].

On to `Nc1ccn([C@@H]2O[C@H](CO)[C@H](O)C2(F)F)c(=O)n1`, for which the Potency is 41.8 nM (active) in experiment [1]; 59 nM (active) in experiment [2]; 105 nM (active) in [3]; 296 nM (active) in [10]; 469 nM (active) in experiment [11]; 83.3 nM (active) in [4]. Further, the Potency is 5900 nM (active) in [16]; 526 nM (active) in experiment [5]; 105 nM (active) in [17]; 18.7 nM (active) in experiment [15]; 52.6 nM (active) in experiment [18]; 26.4 nM (active) in experiment [9]. Also, the Potency is 74.3 nM (active) in [13] and 418 nM (active) in [14].

Consider `Cc1c(C)n(Cc2ccc(-c3ccccc3C(=O)O)cc2)c2ccc(C(=O)N[C@@H](C)c3ccc([N+](=O)[O-])cc3)cc12`, for which the Potency is 23500 nM (active) in [1]; 118 nM (active) in experiment [2]; 93.5 nM (active) in experiment [11]; 935 nM (active) in experiment [4]; 18.7 nM (active) in experiment [12]; 13200 nM (active) in experiment [5]. Also, the Potency in [17] was 93.5 nM (active); in experiment [6] it was 18700 nM (active); in [15], 18700 nM (active); in [8], 5260 nM (active); in [18], 83.3 nM (active); in [13], 118 nM (active). Also, the results for the Potency in experiment [14] and in experiment [19] were 11800 nM (active) and 148 nM (active), respectively.

Consider `CNC(=O)CN1CCC(Oc2cc3c(Nc4cccc(Cl)c4F)ncnc3cc2OC)CC1`, for which the Potency in [1] was 18.7 nM (active); in experiment [3], 37.2 nM (active); in experiment [10], 1 nM (active); in experiment [11], 1 nM (active); in [4], 14.8 nM (active); in experiment [16], 37.2 nM (active). Besides, the Potency in [5] was 33.2 nM (active); in [17], 1 nM (active); in [6], 23.5 nM (active); in [8] it was 18.7 nM (active); in [18], 1 nM (active); in [9], 18.7 nM (active). Moreover, the Potency in [13] is 10.5 nM (active); in [14] it was 41.8 nM (active).
